LASV entry inh = Lassa virus entry inhibition. 300,000 tested, 1.2% active. Potency, µM (titrated, usually from 37.9 µM), usual class: inhibitors. AID 540256. Lassa virus pseudotype entry inhibition, cell reporter; calls by dose curve; tested in HEK293 cells; also: nearly all actives have a fitted effect of over 50% in size
FMDV antiviral = blocks foot and mouth disease virus. FMDV antiviral cell-based qHTS. Potency, µM (top dose mostly 57.9 µM), most hits filed as inhibitors. 410,000 tested, 1.2% active. AID 1159524; calls by dose curve; tested in HEK293T cells; also: read-out not given here; nearly all actives have a fitted effect of over 45% in size
HCMV inh = inhibitors of human cytomegalovirus; HFF cells, HCMV-luciferase reporter, 72 h; hits give low values; AID 1259415; 410,000 tested, 4.5% active; activity change, negative = inhibition, % at 57.5 µM; in the data active = activity change below about -60%; inconclusive = no clear call, values can overlap the other calls; inactive = above about -39%
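HFF cells seeded 16 h at 37C, treated with compounds, infected with luciferase-reporter HCMV at MOI 1 PFU/cell; luciferase read at 72 h post infection, normalized to buffer-only and Salinomycin controls.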
Marburg entry inh = Marburg virus entry inhibition | 300,000 tested, 1.8% active | Marburg virus pseudotyped entry inhibition, cell reporter | AID 540276 | Potency, µM (doses to about 37.8 µM), hits mostly inhibitors; calls by dose curve; tested in HEK293 cells
Each line names hits and unclear results; the compound was inactive in the other large screens. In the library only some 6.2% were active in any assay of this set; here they are far more common.

COc1ccc(COc2cc(-c3cccc(OC)c3)nc3ccc(NC(C)=O)cc23)cc1	LASV entry inh inconclusive
O=[N+]([O-])c1ccc(Sc2nnnn2-c2ccccc2)nc1	LASV entry inh inconclusive, FMDV antiviral 22µM, HCMV inh -88, Marburg entry inh 13µM
O=C(COC(=O)Cc1c(Cl)cccc1Cl)NCc1ccccc1	HCMV inh -67.9 (no result: LASV entry inh, Marburg entry inh)
CCCCCCCCCCCCCCCC[N+](C)(C)CCl	HCMV inh inconclusive
Cn1ncc2c(O/N=C(\N)c3ccc(C(F)(F)F)cc3)ncnc21	FMDV antiviral 22µM (no result: LASV entry inh, Marburg entry inh)
COCc1[nH]nc2c1C(c1ccc(OC)c(OC)c1)C(C#N)=C(N)O2 (configuration not stated)	none
CC1(C(=O)NS(=O)(=O)c2cccc(Cl)c2)CCN1C(=O)C1(c2ccc(Cl)cc2)CCC1 (configuration not stated)	none (no result: LASV entry inh, Marburg entry inh)
COc1cccc(OC)c1C(=O)NC(=S)Nc1cccc(NC(=O)c2ccco2)c1	HCMV inh -61, Marburg entry inh inconclusive
CCN1C[C@@H]2[C@@H]3C(=O)N(Cc4ccccc4)C(=O)[C@@H]3[C@](Cc3ccccc3)(C1=O)N2C(=O)c1ccccc1	none (no result: LASV entry inh, Marburg entry inh)
O=c1n(Cc2ccc(Cl)cc2)nc2n1-c1ccccc1OC2	none
O=[N+]([O-])c1ccccc1CNc1ccc(NCc2ccccc2[N+](=O)[O-])cc1	HCMV inh -74 (no result: LASV entry inh, FMDV antiviral, Marburg entry inh)
Cc1ccccc1NC(=O)c1ccc(C)c(S(=O)(=O)N2CCN(C)CC2)c1	none (no result: LASV entry inh, Marburg entry inh)
O=C(NN=Cc1cc(Cl)ccc1[N+](=O)[O-])c1cccc2ccccc12	none
C=CCNC(=S)N/N=C/c1ccc(C(F)(F)F)cc1	FMDV antiviral inconclusive, HCMV inh -86 (no result: LASV entry inh, Marburg entry inh)
CC1(Cc2ccc(F)cc2)C(=O)Nc2ccc(-c3cccnc3)cc21 (configuration not stated)	HCMV inh -64.3 (no result: LASV entry inh, Marburg entry inh)
COc1ccc(C2=C3CCC[C@]4(C)CCO[C@]34C=CC2=O)cc1	none (no result: LASV entry inh, FMDV antiviral, Marburg entry inh)
COc1cccc(CNCC(O)(c2ccc(Cl)cc2)c2ccc(Cl)cc2)c1	FMDV antiviral inconclusive, Marburg entry inh 18µM
COc1cc(/C=C/C(=O)c2ccc(F)cc2)cc(OC)c1OC	LASV entry inh inconclusive, FMDV antiviral 25µM, HCMV inh -112, Marburg entry inh inconclusive
O=[N+]([O-])C1C(c2ccccc2)C12c1ccccc1-c1ccccc12 (configuration not stated)	FMDV antiviral 14µM (no result: LASV entry inh, HCMV inh, Marburg entry inh)
CCOc1ccccc1NC(=O)c1c(C)cc(C)nc1SCC(=O)c1cccc(OC)c1	Marburg entry inh inconclusive
O=S(=O)(c1ccc(NC(=S)NCCC(c2ccccc2)c2ccccc2)cc1)N1CCOCC1	LASV entry inh 3.55µM, FMDV antiviral inconclusive, HCMV inh -98.9, Marburg entry inh 10µM
CC(C)(C)C1CCC(OCC(O)CN2CCN(Cc3ccccc3)CC2)CC1 (configuration not stated)	FMDV antiviral inconclusive (no result: LASV entry inh, Marburg entry inh)
C=CCCC1CN(Cc2ccc(OC)cc2)S(=O)(=O)c2c(cccc2N(C)S(=O)(=O)c2ccc(C)cc2)O1 (configuration not stated)	none (no result: LASV entry inh, FMDV antiviral, Marburg entry inh)
O=[N+]([O-])c1ccc(O)c(/C=N/Nc2nn[nH]n2)c1	none
O=C(Cc1ccccc1[N+](=O)[O-])c1ccccc1[N+](=O)[O-]	none (no result: LASV entry inh, FMDV antiviral, Marburg entry inh)
COc1ccccc1-c1c(C(F)(F)F)oc2cc(OS(C)(=O)=O)ccc2c1=O	LASV entry inh inconclusive, FMDV antiviral 32µM, Marburg entry inh inconclusive
CCN(CC)CCCNC(=O)c1nn(C)c2c1CS(=O)(=O)c1ccccc1-2	none (no result: Marburg entry inh)
CCC(C)NCC(=O)Nc1ccc(-c2nc3cc(NC(=O)CNC(C)CC)ccc3o2)cc1 (configuration not stated)	LASV entry inh inconclusive, HCMV inh -84, Marburg entry inh inconclusive
CC[n+]1c(/C=C2\C=C(C)CC(C)(C)C2)sc2ccccc21	LASV entry inh 9.2µM, FMDV antiviral inconclusive, Marburg entry inh inconclusive
Nc1ccc(N2CCN(c3ncc(C(F)(F)F)cc3Cl)CC2)c(C(F)(F)F)c1	FMDV antiviral inconclusive, HCMV inh -104
CN1OC[C@@H]2CN(C(=S)NCCc3ccccc3)[C@H](c3ccccc3Br)C[C@@H]21	none (no result: LASV entry inh, Marburg entry inh)
CCn1nnc2cc(C(=O)NCCc3ccccc3F)ccc21	LASV entry inh 1.1µM, Marburg entry inh 6.3µM
O=C(c1ccc([N+](=O)[O-])cc1)N1CCOC12CCN(c1ncc(C(F)(F)F)cc1Cl)CC2	FMDV antiviral inconclusive
c1ccc(-c2cn3c4c(sc3n2)CCCC4)cc1	LASV entry inh inconclusive, HCMV inh inconclusive, Marburg entry inh 1.1µM
Cc1ccc(OCC(=O)Nc2cc(-c3nc4ccccc4[nH]3)ccc2C)c(C)c1	none
COC(=O)C1=CN(Cc2ccc(OC)c(OC)c2)C=C(C(=O)OC)C1c1cccc(F)c1	FMDV antiviral inconclusive (no result: LASV entry inh, Marburg entry inh)
COc1cc2c3cc1Oc1c(OC)c(OC)cc4c1[C@H](Cc1ccc(cc1)Oc1cc(ccc1O)C[C@H]3N(C)CC2)N(C)CC4	none (no result: LASV entry inh, Marburg entry inh)
COc1cccc(/C=N/NC(=O)CSc2cccc3cccnc23)c1	FMDV antiviral inconclusive, HCMV inh -92 (no result: LASV entry inh, Marburg entry inh)
O=C(CCl)Nc1cc(-c2ccccc2)nn1-c1ccccc1	LASV entry inh inconclusive, HCMV inh -87, Marburg entry inh 5.2µM
CCCCC(C=O)NC(=O)C(CC(C)C)NC(=O)OCc1ccccc1 (configuration not stated)	none (no result: LASV entry inh, HCMV inh, Marburg entry inh)
Cc1c(C(=O)N2CCc3ccccc3C2)sc2nc(-c3ccccc3)cn12	none
CC(C)C(=O)NNC(=O)CSc1ncnc2c1cnn2-c1ccccc1Cl	HCMV inh -65 (no result: LASV entry inh, Marburg entry inh)
CC(=O)c1ccc2c(c1)OCO2	none
COC(=O)[C@@](NC(C)=O)(Nc1ccccn1)C(F)(F)F	none (no result: LASV entry inh, FMDV antiviral, HCMV inh)
CCOCCCn1c(SCC(=O)Nc2ccccc2)nc2ccccc2c1=O	LASV entry inh inconclusive
COc1ccc(C(=O)N2CCN(c3ccc([N+](=O)[O-])c(NCCc4ccc(OC)c(OC)c4)c3)CC2)cc1	LASV entry inh 4.5µM, FMDV antiviral 8.9µM, HCMV inh -99, Marburg entry inh inconclusive
O=C(CSc1ncc(S(=O)(=O)c2ccc(Br)cc2)c(=O)[nH]1)NCc1ccc(Cl)cc1	none
Cc1ccc(-n2c(C)cc(C3=NNC(=NC4CC4)SC3)c2C)cc1C	FMDV antiviral 18µM, HCMV inh -99 (no result: LASV entry inh, Marburg entry inh)
Cc1ccc(NC(=S)NC(=O)/C=C/c2ccco2)c(O)c1	FMDV antiviral inconclusive, HCMV inh -64
CCN1CCN(Cc2ccc(NC(=O)c3cc(NC(=O)c4cc(-c5ccc(OC)cc5)n[nH]4)cc(OC)c3)cc2C(F)(F)F)CC1	none (no result: LASV entry inh, Marburg entry inh)
CC(=O)Oc1ccc(-c2nc3cc(Cl)ccc3c(=O)o2)cc1	HCMV inh -78
COc1ccc2c(C)cc(Sc3nnnn3-c3ccccc3)nc2c1	LASV entry inh 0.79µM, HCMV inh -101
CCOc1ccc(Nc2oc(-c3ccc(COc4ccccc4C)o3)nc2C#N)cc1	HCMV inh -71
CCCCCCn1c2c(c(=N)c3c1CCC3)CCC2	LASV entry inh 3.66µM, FMDV antiviral inconclusive, HCMV inh -104.3, Marburg entry inh 8.2µM
COc1ccccc1NC(=O)COc1ccc(C(=O)OCC(=O)NC(C)(C)C)cc1OC	FMDV antiviral 22µM (no result: LASV entry inh)
COc1cc(C(NC(=O)C(F)(F)F)c2cc3ccccc3o2)cc(OC)c1OC (configuration not stated)	LASV entry inh inconclusive (no result: FMDV antiviral, HCMV inh)
COc1cccc(N2CCN(C(=O)c3ccc4c(=O)n(CCc5ccccc5)c(=O)[nH]c4c3)CC2)c1	FMDV antiviral 20µM
CN(C)c1ccc(/C=C/c2cc[n+](C)cc2)cc1	LASV entry inh inconclusive, HCMV inh -101, Marburg entry inh inconclusive
COc1cccc(NC(=O)c2oc3ccc(S(=O)(=O)N4CCCCCC4)cc3c2C)c1	none (no result: Marburg entry inh)
Oc1ccc2c3c1O[C@H]1c4oc5ccccc5c4C[C@@]4(O)C(C2)N(CC2CC2)CCC314 (some centres not stated)	Marburg entry inh 10µM (no result: LASV entry inh, FMDV antiviral, HCMV inh)
